NIH3T3 tox = NIH 3T3 cell cytotoxicity; Potency, µM (series often up to 96.7 µM), inactives show at the highest dose activity change, negative = cytotoxicity, most hits filed as inhibitors; AID 1345082; 4.3% of 94,000 active; NIH 3T3 viability, CellTiter-Glo ATP luminescence, 48-72 h; further: on the % scale 0 is the no-effect control and ±100 the full control effect; nearly all actives have a fitted effect of over 55% in size
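Cells were seeded at 400 per well, treated with pin-transferred compound, and kept 48 or 72 hr at 37 °C before CellTiter-Glo addition and luminescence imaging of cellular ATP.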
FLuc inh-1 = inhibitors of firefly (Photinus pyralis) luciferase; 2.5% of 76,000 active; purified P. pyralis luciferase, luminescence, biochemical; AID 1347043; Potency, µM (titrated, usually from 115 µM), most hits filed as inhibitors; further: on the % scale 0 is the no-effect control and ±100 the full control effect; nearly all actives have a fitted effect of over 65% in size
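Purified P. pyralis luciferase (10nM final) in 50mM Tris acetate pH 7.5, 10mM Mg acetate, 0.01% Tween-20, 0.05% BSA with 10uM D-luciferin and 10uM ATP. Compounds titrated qHTS. Luminescence imaged on CCD.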
GPT2 inh = blocks human glutamate pyruvate transaminase 2; Q8TD30; Recombinant GPT2, coupled pyruvate oxidase/HRP Amplex Red fluorescence; Potency, µM (highest dose often 57.7 µM), without a hit: at the top dose activity change, negative = inhibition, most hits filed as inhibitors; 0.25% of 100,000 active; further: on the % scale 0 is the no-effect control and ±100 the full control effect; nearly all actives have a fitted effect of over 60% in size
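Fluorescence read-out: pyruvate from GPT2 turnover coupled to pyruvate oxidase, HRP and Amplex Red (0.2mM ThPP, 0.2U/mL PO and HRP, 50uM Amplex final). Substrates 250uM a-KG, 2mM L-alanine; enzyme 10ng/uL; 30 min RT.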
HEK cytotox = HEK 293 cell cytotoxicity | HEK 293 viability, ATP luminescence (CellTiter-Glo), 48-72 h | 6.6% of 94,000 active | Potency, µM (doses to about 115 µM), for the others: at the highest dose activity change, negative = cytotoxicity, most hits filed as inhibitors | AID 1345083; further: on the % scale 0 is the no-effect control and ±100 the full control effect; nearly all actives have a fitted effect of over 60% in size
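ATP-coupled CellTiter-Glo luminescence served as viability read-out, recorded 10 min after reagent addition at room temperature. HEK 293 cells, 250 cells/well, had been incubated with pintool-transferred compound for 48 or 72 hr at 37 degree Celsius.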
NPR1 antag = blocks ANP-stimulated signaling of human Npr1 receptor; 1.6% of 76,000 active; Potency, µM (highest dose often 46.3 µM), for the others: top-dose activity change, negative = inhibition, usual class: inhibitors; P16066; HEK293 hNpr1 GloSensor cGMP, ANP-stimulated luminescence; calls by dose curve; further: on the % scale 0 is the no-effect control and ±100 the full control effect; nearly all actives have a fitted effect of over 60% in size
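HEK293 cells stably expressing human Npr1 and cGMP GloSensor pGS-40F, loaded 2 h with 2% GloSensor reagent, given compound 30 min at room temperature. Luminescence read before and 20 min after 0.1 nM hNppA.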
FLuc SDR -ATP = stabilizes firefly luciferase without ATP; Purified FLuc-C-HiBiT, Nano-Glo HiBiT luminescence, no ATP; 7.8% of 1,300 active; Potency, µM (highest dose often 32.7 µM), for inactives: top-dose activation (signal gain), hits mostly activators; shares compounds with FLuc inh-1; further: nearly all actives have a fitted effect of over 55% in size
FLuc SDR ATP = stabilizes firefly luciferase with ATP present. shares compounds with FLuc inh-1. purified FLuc-C-HiBiT + ATP, HiBiT complementation luminescence. Potency, µM (highest dose often 32.7 µM), without a hit: top-dose activation (gain of signal), most hits filed as activators. 8.7% of 1,300 active;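 further: signal reports ligand binding via conformational change of the enzyme rather than luciferase catalysis; % of control where 0% means no effect; nearly all actives have a fitted effect of over 55% in size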
FLuc inh-2 = blocks firefly luciferase enzymatic activity | shares compounds with FLuc inh-1 | purified FLuc-C-HiBiT enzyme, luciferin luminescence | Potency, µM (series often up to 32.7 µM), for the others: top-dose activity change, negative = inhibition, hits mostly inhibitors | 42% of 1,300 active; further: on the % scale 0 is the no-effect control and ±100 the full control effect; nearly all actives have a fitted effect of over 70% in size
* marks the source's active call; other numbers are inactive results; i = inactive; ? = inconclusive; . = not tested or not shown; [ ] = dose if it differs, or a comment. Sampled rows, rich in hits. Any-hit rate of the full collection: about 10%. Unless noted, the call rests on the fitted dose curve; in most records, active means well fitted curve in the direction sought with a large enough effect; inconclusive means small, poorly fitted or top-dose-only effect, or another doubt; inactive means no such curve, though single readings can be large; an effect the other way counts as inactive or inconclusive. Potency means the concentration at half of the fitted maximal effect.

SMILES	NIH3T3 tox	FLuc inh-1	GPT2 inh	HEK cytotox	NPR1 antag	FLuc SDR -ATP	FLuc SDR ATP	FLuc inh-2
O=C(NC1CCCN(c2cc(-c3ccc(Cl)cc3)[nH]n2)C1)c1ccc2ncccc2c1 (centres undefined)	?	1.8µM*	-17%	?	?	10%	8%	5µM*
COc1ccc(NC(=O)c2cccc3c2CCN3C(=O)Nc2ccc(F)cc2)c(C)c1	-13%	2.2µM*	i	-27%	11µM*	13%	0.7µM*	0.56µM*
Cc1ccc(-c2ncc3c(n2)OCCN(Cc2ccc(F)cc2F)C3=O)cc1	?	3.2µM*	0%[88.5 µM]	-22%[172 µM]	?	12%[49.3 µM]	11%[49.3 µM]	-4%[49.3 µM]
Cc1ccc(-c2c(C(=O)NCCCc3ccccc3)nc3sccn23)cc1	28µM*	.	i	18µM*	.	.	.	.
Oc1ccccc1CN1CCNc2cc(-c3ccccc3)ncc2C1	79µM*	2.5µM*	4%[88.5 µM]	79µM*	-29%[70.6 µM]	?	14%[49.3 µM]	?
COc1ccc2cc(C3CN(Cc4nc(C(N)=O)no4)CCO3)ccc2c1 (centres undefined)	-27%	i	-11%	-3%	3%	.	.	.
O=C(Nc1ccc(O)c(-c2nc3ccccc3s2)c1)c1cc2ccccc2o1	.	.	.	.	.	14%	10%	-1%
O=C(NCCn1cccc1-c1nc(-c2ccc3c(c2)OCO3)no1)c1ccc(F)cc1	?	?	i	?	?	.	.	.
COc1ccc(-c2nc3ccccc3s2)cc1NC(=O)c1ccccc1OC	.	.	.	.	.	18%	10%	?
Cc1ccc(NC(=O)Nc2ccccc2)c(=O)n1CC(=O)NCC1CCCO1 (centres undefined)	?	14µM*	-21%	-1%	-13%	?	?	?
COc1cccc(-c2cc3c(=O)n(CCNC(=O)c4ccc(F)cc4)ccn3n2)c1	0%	i	i	-4%	-3%	.	.	.
CCCN1CCc2nc(C(=O)Nc3ccccc3)oc2CC1	.	.	.	.	.	20%[49.3 µM]	18%[49.3 µM]	?
Cc1cc(=O)n(CC(=O)Nc2ccccc2C)c(-c2ccccc2)n1	i	i	i	9%	3%	.	.	.
Cc1noc(C)c1CN1CCc2nc(C(=O)Nc3ccccc3)oc2CC1	?	11µM*	i	?	18µM*	20%[49.3 µM]	16%[49.3 µM]	-15%[49.3 µM]
CN(C)c1ccc(CN2CC[C@H](c3nc4ncccc4[nH]3)C2)cc1	-10%[174 µM]	i	4%[88.5 µM]	-23%[172 µM]	-7%[70.6 µM]	.	.	.
COCCc1noc(-c2ccccc2OC2CN(C(=O)CC(C)C)C2)n1	-24%	i	i	1%	17%	.	.	.
Clc1ccc2c(c1)-n1cc(-c3ccccc3)nc1CO2	.	.	.	.	.	16%	11%	-19%
COc1ccc(C(=O)Nc2cc(-c3ccncc3)nn2C)cc1	?	.	i	?	.	.	.	.
COc1cccc(NC(=O)Cn2c(-c3ccc(F)cc3)nc(C)cc2=O)c1	i	i	-2%	?	-5%	.	.	.
COc1ccc(C(=O)N2CCc3ccc(C(=O)Nc4ccc5c(c4)OCCO5)cc32)cc1	?	3.2µM*	2%	?	?	30%	?	5.6µM*
O=C(CCc1ccccc1)N1CCCC(Cc2nncn2CC2CC2)C1 (centres undefined)	-21%	.	i	-3%	.	.	.	.
Cc1ccc(CNC(=O)C2CCN(C(=O)c3nnn4c3COC(c3ccc(C)cc3)C4)CC2)cc1 (centres undefined)	2%	i	4%	1%	-1%	.	.	.
CSc1ccccc1C(=O)N(C)C1CCCN(CCCc2ccccc2)C1 (centres undefined)	-21%	i	i	?	7%	.	.	.
Cc1cccc(NC(=O)N2CCc3c(C(=O)NC(C)(C)C)cccc32)c1	-14%	7.1µM*	-13%	?	-12%	?	?	8.8µM*
Cc1ccc(NC(=O)c2ncoc2-c2ccco2)cc1Cl	.	.	.	.	.	18%	14%	?
SMILES	NIH3T3 tox	FLuc inh-1	GPT2 inh	HEK cytotox	NPR1 antag	FLuc SDR -ATP	FLuc SDR ATP	FLuc inh-2
CCc1ccc(CNC(=O)C2CCCN(c3nn4cc(-c5ccc(F)cc5)nc4s3)C2)cc1 (centres undefined)	.	.	.	.	.	12%	15%	-20%
O=C(c1ccc(F)cc1)N1CC(Oc2ccc(-c3nc(-c4ccccc4)no3)cc2)C1	-13%	i	i	?	-11%	.	.	.
Cn1ncc2c(C(=O)NCc3cccc(C(F)(F)F)c3)cc(-c3ccc(C(F)(F)F)cc3)nc21	-2%	.	.	-7%	.	.	.	.
Cc1cccc(-n2ncc3c(N4CCCC(C)C4)ncnc32)c1 (centres undefined)	.	.	.	.	.	3.9µM*	?	0.7µM*
COc1ccc(Nc2ccnc(N3CCCC(C(=O)NCCc4ccccc4)C3)n2)cc1 (centres undefined)	?	.	i	?	.	.	.	.
CCC(=O)N1CCN(c2nc3c(s2)CC(C(=O)Nc2ccc(OC)c(F)c2)CC3)CC1 (centres undefined)	?	i	?	?	-8%	.	.	.
Oc1ccc(-c2nc(C3CC3)nc3c2CN(Cc2cccc4ccccc24)CC3)cc1	?	.	-14%	?	.	.	.	.
O=C(Cn1cccc1-c1nc(-c2ccc3c(c2)OCO3)no1)Nc1ccc2c(c1)OCCO2	i	i	i	?	-7%	.	.	.
O=C(NCc1cccc(Cl)c1)c1ccc2oc(-c3ccccn3)nc2c1	-25%	.	i	?	.	.	.	.
CN1CC(=O)N(C2CCCNC2)Cc2c1ncnc2N1CCOCC1 (centres undefined)	-23%	.	?	-21%	.	.	.	.
CNC(=O)c1cccc(-c2cnc(Nc3ccccc3)c3c2CCO3)c1	35µM*	8.9µM*	5%[88.5 µM]	89µM*	-6%[70.6 µM]	19%[49.3 µM]	13%[49.3 µM]	?
Cc1nnc2ccc(N3CCCC(NC(=O)C4CCCC4)C3)nn12 (centres undefined)	-24%[138 µM]	.	.	?	.	.	.	.
COc1cccc(CN2CCCCCNC(=O)CC2c2ccccc2)c1OC (centres undefined)	?	i	-19%	?	2%	.	.	.
